Screening results from PubChem.
Pf apPOL block: Pf-apPOL inhibitors, biochemical, fluorescence; Plasmodium falciparum apicoplast DNA polymerase (apPOL); Recombinant Pf-apPOL, molecular beacon fluorescence, 1.5 h; inhibition, % at 10 µM; 210,000 tested, 0.25% active
mHTT-CaM PPI inh: mutant huntingtin-calmodulin interaction inhibitors – biochemical, AlphaScreen, primary screen | P42858 | AlphaScreen His-mHTT/GST-CaM binding, luminescence | inhibition, % at 15 µM | 190,000 tested, 3.6% active;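 also: 0% = both proteins with DMSO and 100% = one protein alone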
The depositor's hits bear a star; x = no result shown; + = active, no number. Many of the other results were omitted from the sample, so hits are more common in it than they were. Rule as the data show it: active = inhibition above about 50%; inactive = the rest.

SMILES | Pf apPOL block | mHTT-CaM PPI inh
Cc1ccc(CN2CCC(C(=O)N(CCc3ccccc3)Cc3ccccc3)CC2)o1 | 1 | 58*
O=C(c1ccccc1C(F)(F)F)N1CCN(c2nc(CN3CCOCC3)cs2)CC1 | -2 | 4
CC(=O)Nc1ccc(Nc2nc(Nc3ccccc3)nc(N3CCOCC3)n2)cc1 | -2 | 10
OCCNc1nc(Cl)nc(Nc2ccc(I)cc2)n1 | -4 | 10
COc1cc(C=Nc2ccc3c(c2)OCCOCCOCCO3)cc(Br)c1O | -4 | -2
CC(C)NC(=O)N1CCCC(c2cccc(C(=O)NCc3ccc(N(C)C)cc3)c2)C1 (configuration not stated) | -8 | 17
CCOC(=O)C1CCN(CC(O)COc2ccc(C34CC5CC(CC(C5)C3)C4)cc2)CC1 (configuration not stated) | -2 | 30
COc1ccccc1C(=O)Nc1nnc(C2CC(=O)N(c3ccccc3)C2)o1 (configuration not stated) | -2 | 17
CCOC(=O)c1ccc(NC(=O)CN2CCC(c3nnc(-c4ccco4)s3)CC2)cc1 | -8 | -6
CCCCNC(=O)C1CC(=O)N(CCc2c[nH]c3ccc(Cl)cc23)C1 (configuration not stated) | -4 | 3
COc1ccccc1OCC(=O)Nc1ccc(Nc2ccccc2)cc1 | -2 | 61*
O=C(O)CCCNc1cc(N2CCOCC2)c2noc3c2c1C(=O)c1ccccc1-3 | -2 | 52*
Cc1ccnc(NC(c2ccccc2C)c2ccc3cccnc3c2O)c1 (configuration not stated) | -11 | 99*
Cc1ccccc1N1C(=O)NC(=O)/C(=C\c2cn(CC(=O)Nc3ccccc3)c3ccccc23)C1=O | 0 | 64*
c1csc(C2=NN3C(C2)c2ccccc2OC3c2ccc3c(c2)OCO3)c1 (configuration not stated) | 1 | 14
O=Cc1cc(Cc2ccccc2)cc(Br)c1O | -3 | 100*
O=C(Cc1csc(NC(=O)c2cnccn2)n1)NCc1ccco1 | 4 | 38
Cc1c(Cl)cccc1N1CCC(C(=O)Nc2ccccc2)C1=O (configuration not stated) | -3 | 2
Cc1ccccc1C(=O)Nc1cccc(NC(=O)c2sc3ccccc3c2Cl)c1 | -8 | 0
CCN1CCC2(CC1)N=C(c1cc(Cl)ccc1O)CC(c1ccc(OC)cc1)N2 (configuration not stated) | -3 | 100*
CC(C)(C)n1nc2c(c1NC(=O)c1ccc(F)cc1)CSC2 | -4 | 58*
CN1CCCN(Cc2c(Cl)cccc2Cl)CC1 | -14 | 1
CC1=C(c2ccc(Cl)cc2)NN=C(N=Cc2ccco2)S1 | 0 | 17
CCCCOc1ccc(C(=O)N(c2ccc(C)c(Cl)c2)C2C=CS(=O)(=O)C2)cc1 (configuration not stated) | -2 | 64*
O=C(Cc1csc(NC(=O)c2cnccn2)n1)NCCOc1ccc(F)cc1 | -4 | -2
SMILES | Pf apPOL block | mHTT-CaM PPI inh
CC1=C(C(=O)Nc2ccccn2)C(c2ccc(Cl)cc2)C2=C(CCCC2=O)N1 (configuration not stated) | -1 | -1
CN(C)c1ccc(CN2CCc3ccccc3C2)cc1 | -8 | -13
CC(=O)NC(c1ccccc1Cl)c1cc(Cl)c2cccnc2c1O (configuration not stated) | 8 | 95*
COc1ccccc1NS(=O)(=O)c1ccc2[nH]c3c(c2c1)CCCC3 | -1 | 81*
COCCCNC(=O)C1CCCN(c2ncnc3c2nc2n3CCCCC2)C1 (configuration not stated) | 0 | -5
COc1cc(C=C2Oc3cc(OS(=O)(=O)c4ccc(C)cc4)ccc3C2=O)cc(OC)c1OC | 6 | -11
OC(C#Cc1ccccc1)C#CC(O)(c1ccccc1)c1ccccc1 (configuration not stated) | 4 | 98*
CC(=O)Nc1ccc2c(c1)C1C=CCC1C(C(=O)O)N2 (configuration not stated) | -10 | 89*
O=C1C(=O)N(Cc2ccc(F)cc2)c2ccc([N+](=O)[O-])cc21 | -2 | 11
Fc1cccc(CN2CCc3nc(N4CCN(c5ccccn5)CC4)ncc3C2)c1F | -7 | 29
COc1ccc(/C=C2\CCCC3=C2OC(N)=C(C#N)C3c2ccc(OC)c(OC)c2)cc1OC (configuration not stated) | -2 | 38
CC1Oc2ccccc2C=C1C=C1SC(=S)N(CCC(=O)O)C1=O (configuration not stated) | -7 | 53*
Cc1ccc(C(C(=O)Nc2ccc3c(c2)OCO3)N(C)C(=O)Cc2c[nH]c3ccccc23)cc1 (configuration not stated) | -4 | 93*
COc1ccccc1CCC(=O)N1CCc2c(nc3cc(-c4ccccc4)[nH]n3c2=O)C1 | 3 | 59*
CN(C)c1ccc(/C=C/C=N/NC2=NS(=O)(=O)c3ccccc32)cc1 | x | +
Cc1cc(C)c(C2=NC(c3ccccc3)(c3ccccc3)c3ccccc3N2)c(=O)[nH]1 | -8 | 32
CC(=O)Nc1ccc(Nc2nc(-c3ccccn3)cs2)cc1 | -7 | 92*
COc1ccc(CCNC(=O)N2CCN(Cc3nc4ccccc4[nH]3)CC2)cc1 | -109 | 100*
COc1cccc(NC(=O)N2CCc3cn(C)c4cccc(c34)C2)c1 | -4 | 14
O=C1OC(c2ccccc2Br)=N/C1=C\C=C\c1ccccc1 | -6 | 45
O=C1CCCCCCC1S(=O)(=O)Cc1ccccc1 (configuration not stated) | 31 | -1
Cc1cccc(CN2CCCn3nc(C(=O)NCCc4ccc(Cl)cc4)cc3C2=O)c1 | -3 | -3
CCOC(=O)c1ccc(NC(=O)CS(=O)c2ncc(-c3ccc(OC)cc3)n2C)cc1 (configuration not stated) | -11 | 23
O=C(Nc1ccccc1)N1CCc2c(nc3cc(-c4ccccc4Cl)[nH]n3c2=O)C1 | 0 | 43
O=[N+]([O-])c1ccc(C2CNC(c3ccccc3)O2)cc1 (configuration not stated) | 0 | -2
SMILES | Pf apPOL block | mHTT-CaM PPI inh
Cc1ccc(CN2CCc3c(cc(C(=O)NC(C)c4ccccn4)n3C)C2)cc1 (configuration not stated) | -5 | 34
CSc1ccccc1NC(=O)CN1CCN(c2ccc3c(c2)OCCO3)C1=O | -12 | -8
Cc1ccc(-c2cc(CN(C)C(=O)c3cccs3)no2)c(C)c1 | -2 | -28
COCCn1cc2c3c(cccc31)CN(C(=O)Cc1ccc(Cl)cc1)CC2 | -2 | 81*
CC(C)(C)C1CCc2onc(C(=O)Nc3cc(Cl)ccc3O)c2C1 (configuration not stated) | -5 | 61*
O=C(CCc1ccccc1)N1CCCC(COc2ccc(C(=O)N3CCCCC3)cc2)C1 (configuration not stated) | 0 | 9
O=C(Nc1ccc(N2CCCN(Cc3ccc(F)cc3)C2=O)cc1)C1CC1 | -1 | 18
O=C(COc1ccccc1[N+](=O)[O-])Nc1cccc(NC(=O)c2ccc(Cl)cc2Cl)c1 | 12 | 0
CCN1c2cc(C)ccc2-n2cccc2C12CCN(C(=O)NCc1ccc(F)cc1)CC2 | 2 | 93*
O=C1CCSCC(C(=O)NC2CCSC2=O)N1 (configuration not stated) | -8 | -1
Cc1cc(NC(=O)c2ccc(C(=O)Nc3cc(C)on3)nc2)no1 | 0 | -6
COc1ccccc1C(=O)NC(C)c1nc2ccccc2n1Cc1ccccc1F (configuration not stated) | -1 | 55*
COc1ccc(CN2CCC(N3CCCCC3)CC2)cc1 | -3 | 2
O=C(O)CCn1cnnn1 | x | -6
Cc1ccccc1-c1cc(=O)c2cc(N)ccc2o1 | -13 | -2
O=C1Nc2ccccc2OC1C(=O)N1CCN(c2cccc(Cl)c2)CC1 (configuration not stated) | -2 | 2
O=C(Nc1ccc(F)cc1)C1CCCN(C(=O)c2ccccc2F)C1 (configuration not stated) | -12 | 33
CCOc1ccc(C2=C/C(=C/c3ccc(C)c(OC)c3)C(=O)O2)cc1 | 3 | -14
Cc1cc(O)c(CN2CCN(C)CC2)c2c1C(=O)C(=Cc1ccco1)O2 | 0 | 15
COc1ccc2nc(-c3cccc(NC(=O)COc4ccc(C(C)=O)cc4OC)c3)cn2n1 | -9 | 64*
Cc1ccc(NC(=O)c2csc(-c3ccc(C)n3C)n2)c(C)c1 | 1 | -5
